Potency and outcome data for seven compounds are collected here from PubChem BioAssay (Tox21).

Test [1] can be described thus: Nuclear factor erythroid 2-related factor 2/antioxidant responsive element (Nrf2/ARE) small molecule agonists: qHTS cell viability counter screen in human keratinocytes (AID 1919968; active = well fitted curve in the direction sought with a large enough effect in the repeat runs; an effect the other way counts as inactive or inconclusive; also: nearly all actives have a fitted effect of over 55% in size; also: potency is read from the fitted curve at half-maximal effect). A digest of the protocol:
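HaCaT ARE reporter line, 1,500 cells/well; 5 h settle, 37 C/5% CO2; cpd in DMSO pinned; 23 h exposure; CellTiter-Fluor, 1 h; fluorescence.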

Test [2] is described as follows: Nuclear factor erythroid 2-related factor 2/antioxidant responsive element (Nrf2/ARE) small molecule agonists: luciferase reporter gene qHTS assay in human keratinocytes (AID 1919969; also: nearly all actives have a fitted effect of over 35% in size). (A reporter such as luciferase makes a cellular process visible.)
The target in test [3] is Gonadotropin-releasing hormone receptor (Homo sapiens) (UniProt P30968). The test can be described thus: Human gonadotropin-releasing hormone receptor (GnRHR) small molecule agonists, calcium flux assay in GnRHR-HEK293 cells (AID 1920063). Also: nearly all actives have a fitted effect of over 35% in size. The method, boiled down:
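GnRHR-HEK293, 1500 cells/well, 18 h 37 C/5% CO2; Ca dye 1 h 37 C; cpd pinned (DMSO), agonist mode; kinetic FL 480/540, 3 min, 1 s reads; 15 conc, n=3.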
For orientation: A change in cytosolic calcium serves as a functional read-out for many receptors and channels.

Test [4] deals with KiSS-1 receptor (Homo sapiens) (UniProt Q969F8). The test can be described thus: Human kisspeptin (KISS1R) small molecule agonists, calcium flux assay in KISS1R-HEK293 cells (AID 1920064; active = well fitted curve in the direction sought with a large enough effect in the repeat runs; an effect the other way counts as inactive or inconclusive). A digest of the protocol:
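Stable human KISS1R HEK293 line; 18 h plating, 37 C/5% CO2; calcium dye 1 h 37 C; compound pin transfer; kinetic fluorescence Ex/Em 480/540, 3 min.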

Test [5] in a line: G protein-coupled receptor (GPCR) small molecule agonists, calcium flux assay: HEK293 wild type cell line counter screen (AID 1920065). A digest of the protocol: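 Kinetic fluorescence at Ex/Em 480/540, recorded every second over 3 min, served as the read-out after compound addition. Each compound was tested at 15 concentrations in triplicate on cells pre-loaded with calcium dye for 1 h.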

A short description of test [6]: p53 small molecule agonists, cell-based qHTS assay with human liver microsomes (AID 1963577).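 Also: p53 response element beta-lactamase reporter cells with liver microsomes plus NADPH.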 A digest of the protocol: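 Reporter activation was measured by LiveBLAzer fluorescence intensity in p53RE-bla cells, which had been exposed to compounds for 16 h at 37 C alongside 0.5 mg/mL human liver microsomes and 0.5 mg/mL NADPH (final concentrations).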
Test [7] is described as follows: p53 small molecule agonists, cell-based qHTS assay with rat liver microsomes (AID 1963578). A digest of the protocol: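 Compound in DMSO added to p53RE-bla cells 5 h post-plating; rat microsomes/NADPH 0.5 mg/mL final; 16 h, 37 C; LiveBLAzer 2 h RT.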
The nature of test [8]: p53 small molecule agonists, cell-based qHTS assay with human liver microsomes: qHTS cell viability counter screen (AID 1963579). Also: nearly all actives have a fitted effect of over 45% in size. The method, boiled down: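 HLM-supplemented (0.5 mg/mL final) and NADPH-supplemented (0.5 mg/mL final) p53RE-bla cultures, 4,000 cells per well, were dosed with compounds in DMSO for 16 h at 37 C; luminescent ATP detection (CellTiter-Glo, 30 min, room temperature) quantified surviving cells.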

Test [9] can be described thus: p53 small molecule agonists, cell-based qHTS assay with rat liver microsomes: qHTS cell viability counter screen (AID 1963580). Also: nearly all actives have a fitted effect of over 45% in size. A digest of the protocol: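 HCT-116 p53RE-bla, 4,000 cells/well, 5 h pre-incubation; cpd + rat liver microsomes 0.5 mg/mL + NADPH 0.5 mg/mL (final); 16 h, 37 C; CellTiter-Glo, 30 min RT; luminescence.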
A short description of test [10]: p53 small molecule agonists, cell-based qHTS assay: qHTS cell viability counter screen (AID 1963581). Also: nearly all actives have a fitted effect of over 45% in size. A digest of the protocol:
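HCT-116 p53RE-bla cells, 4,000/well, plated 5 h before compound pin transfer; 16 h at 37 C; bla substrate 2 h RT; then CellTiter-Glo, 30 min RT, luminescence.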
In general terms: In qHTS, concentration-response curves come from the screen itself.

Test [11] addresses 5-hydroxytryptamine receptor 2A (Homo sapiens) (UniProt P28223). The test can be described thus: 5-hydroxytryptamine receptor 2A (HTR2A) small molecule antagonists, cell-based qHTS assay (AID 1963586). Also: nearly all actives have a fitted effect of over 45% in size. Also: potency is read from the fitted curve at half-maximal effect. A digest of the protocol:
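Antagonist-mode intracellular calcium assay: DOI (4 nM) added after 5 min compound pre-incubation at room temperature to dye-loaded HTR2A-CHO cells. Fluorescence followed for 3 min, sampled every second.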

The target is the same in test [12]. In words: 5-hydroxytryptamine receptor 2A (HTR2A) small molecule agonists, cell-based qHTS assay (AID 1963587). Also: nearly all actives have a fitted effect of over 30% in size. The method, boiled down:
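Kinetic calcium-flux fluorescence (2 min, 1 sec intervals) after compound addition in agonist mode. HTR2A-CHO cells were cultured 18 h, then dye-loaded 1 h at 37 C.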

Test [13] can be described thus: cAMP Responsive Elements (CRE) small molecule agonists, cell-based qHTS assay (AID 1963590). A digest of the protocol: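 HEK 293T CRE-bla, 2,000 cells/well, 18 h preincubation 37 C/5% CO2; cpds (DMSO) pinned, 3 h; LiveBLAzer B/G FRET substrate, 2 h RT.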
Test [14] in a line: cAMP Responsive Elements (CRE) small molecule antagonists, cell-based qHTS assay (AID 1963591; active = well fitted inhibition curve with a large enough effect in the signal ratio in the repeat runs, not every such curve was filed as active; the % refers to the signal ratio). The method, boiled down: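 Beta-lactamase reporter read by FRET substrate (LiveBLAzer B/G) after 2 h at room temperature. CRE-bla HEK293T cells had received compound plus 0.25 uM (final) NKH477 for 3 h at 37 °C.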
Test [15] has as its target D(2) dopamine receptor (Homo sapiens) (UniProt P14416). The test can be described thus: Dopamine D2 receptor (DRD2) small molecule agonists, cell-based qHTS assay (AID 1963594). Also: nearly all actives have a fitted effect of over 35% in size. The method, boiled down: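 cAMP accumulation in DRD2-HEK293 cells measured by HTRF after 1 h detection; compounds added 10 min before NKH477 (200nM […]) forskolin-analogue stimulation, 30 min at room temperature, with Ro20-1724 present at 0.1 mM final.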

Test [16] shares this target. The test can be described thus: Dopamine D2 receptor (DRD2) small molecule antagonists, cell-based qHTS assay (AID 1963595; active = well fitted inhibition curve with a large enough effect in the signal ratio in the repeat runs, with a control signal flat; the % refers to the signal ratio). The method, boiled down: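 Readout: HTRF cAMP, cAMP-d2 competing with cellular cAMP for anti-cAMP cryptate, read after 1 h. Cells: DRD2-HEK293. Conditions: 0.1 mM Ro20-1724, 12 nM quinpirole, 200 nM NKH477, 30 min RT.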
Test [17] addresses Muscarinic acetylcholine receptor M1 (Homo sapiens) (UniProt P11229). The test can be described thus: Cholinergic receptor muscarinic 1 (CHRM1) small molecule agonists, cell-based qHTS assay (AID 1963589). Also: nearly all actives have a fitted effect of over 35% in size. A digest of the protocol: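 Human M1 in stable CHO line; 18 h plating, 1 h dye load 37 C; cpd added (agonist mode); Ca2+ fluorescence kinetic read, 1 s intervals; 15 conc, 3 runs.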

Test [18] has as its target Beta-2 adrenergic receptor (Homo sapiens) (UniProt P07550). The test can be described thus: Adrenergic beta2 receptor (ADRB2) small molecule agonists, cell-based qHTS assay (AID 1963593).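 Also: CHO cells stably overexpressing human ADRB2.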 A digest of the protocol:
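CHO cells stably over-expressing ADRB2 were plated overnight at 37C, then dosed with compounds plus a stimulation mix containing 100uM IBMX and 25uM Ro-20-1724 for 0.5hr at room temperature. cAMP was measured by HTRF competition, 1hr.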

The target is the same in test [19]. In words: Adrenergic beta2 receptor (ADRB2) small molecule antagonists, cell-based qHTS assay (AID 1963592). Also: series mostly up to about 92 µM; nearly all actives have a fitted effect of over 50% in size. The method, boiled down:
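Cells (CHO, stable ADRB2 overexpression) incubated 18-20hr at 37C; compounds added from DMSO; agonist mix (1nM isoproterenol, 100uM IBMX, 25uM Ro-20-1724) added; 0.5hr RT; d2-cAMP and anti-cAMP-cryptate added; 1hr RT; 665/615 nm read.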

The target in test [20] is Muscarinic acetylcholine receptor M1 (Homo sapiens) (UniProt P11229). The test can be described thus: Cholinergic receptor muscarinic 1 (CHRM1) small molecule antagonists, cell-based qHTS assay (AID 1963588). Also: nearly all actives have a fitted effect of over 40% in size. The method, boiled down: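 CHRM1-CHO calcium-flux assay, antagonist mode. Cells were seeded 18 h, dye-loaded 1 h at 37 C and given compound for 5 min at RT, then acetylcholine was added at 50nM. FDSS fluorescence was read 3 min; 15 concentrations, three runs.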

Unmarked numbers belong to inactive results. Inconclusive results are not listed. Active and inactive are the calls of the source. Unless noted, calls follow the shape of the full dose curve.

Chain of KiSS-1 receptor (Homo sapiens) (Q969F8 whole entry, looked up): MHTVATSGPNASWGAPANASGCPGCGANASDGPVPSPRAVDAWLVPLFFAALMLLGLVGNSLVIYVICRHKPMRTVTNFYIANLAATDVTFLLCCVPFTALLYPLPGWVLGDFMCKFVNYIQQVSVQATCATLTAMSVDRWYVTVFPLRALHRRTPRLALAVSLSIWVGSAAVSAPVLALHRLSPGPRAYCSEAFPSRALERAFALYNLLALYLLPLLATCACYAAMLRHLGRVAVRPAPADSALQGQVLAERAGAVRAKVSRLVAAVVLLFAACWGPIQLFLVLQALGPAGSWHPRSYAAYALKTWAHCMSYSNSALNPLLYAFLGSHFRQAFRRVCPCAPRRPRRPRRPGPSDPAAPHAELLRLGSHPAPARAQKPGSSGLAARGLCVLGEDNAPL
Chain of Muscarinic acetylcholine receptor M1 (Homo sapiens) (P11229 whole entry, looked up): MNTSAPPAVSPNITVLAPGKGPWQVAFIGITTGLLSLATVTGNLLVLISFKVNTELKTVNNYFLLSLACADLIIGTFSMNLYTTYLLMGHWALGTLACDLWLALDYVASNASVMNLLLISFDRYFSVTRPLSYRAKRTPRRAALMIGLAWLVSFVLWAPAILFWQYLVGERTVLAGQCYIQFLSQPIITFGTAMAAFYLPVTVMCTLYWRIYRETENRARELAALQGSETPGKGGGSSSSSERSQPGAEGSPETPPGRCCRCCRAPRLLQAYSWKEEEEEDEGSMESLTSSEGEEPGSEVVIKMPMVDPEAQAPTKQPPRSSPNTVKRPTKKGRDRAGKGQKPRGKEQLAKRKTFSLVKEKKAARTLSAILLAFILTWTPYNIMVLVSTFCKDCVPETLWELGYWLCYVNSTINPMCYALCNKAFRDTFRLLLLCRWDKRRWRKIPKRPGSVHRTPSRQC
Chain of D(2) dopamine receptor (Homo sapiens) (P14416 whole entry, looked up): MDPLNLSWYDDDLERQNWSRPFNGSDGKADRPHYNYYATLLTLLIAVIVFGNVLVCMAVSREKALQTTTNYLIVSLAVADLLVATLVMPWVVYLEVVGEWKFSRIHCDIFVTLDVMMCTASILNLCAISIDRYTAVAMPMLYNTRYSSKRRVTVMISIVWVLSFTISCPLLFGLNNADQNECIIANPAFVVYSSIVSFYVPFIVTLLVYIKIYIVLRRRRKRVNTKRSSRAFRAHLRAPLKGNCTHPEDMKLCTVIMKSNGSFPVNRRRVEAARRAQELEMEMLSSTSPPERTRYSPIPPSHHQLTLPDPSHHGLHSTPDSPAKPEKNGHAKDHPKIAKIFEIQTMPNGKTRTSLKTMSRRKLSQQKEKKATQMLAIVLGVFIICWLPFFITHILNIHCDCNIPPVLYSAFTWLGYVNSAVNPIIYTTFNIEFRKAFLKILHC
Chain of Gonadotropin-releasing hormone receptor (Homo sapiens) (P30968 whole entry, looked up): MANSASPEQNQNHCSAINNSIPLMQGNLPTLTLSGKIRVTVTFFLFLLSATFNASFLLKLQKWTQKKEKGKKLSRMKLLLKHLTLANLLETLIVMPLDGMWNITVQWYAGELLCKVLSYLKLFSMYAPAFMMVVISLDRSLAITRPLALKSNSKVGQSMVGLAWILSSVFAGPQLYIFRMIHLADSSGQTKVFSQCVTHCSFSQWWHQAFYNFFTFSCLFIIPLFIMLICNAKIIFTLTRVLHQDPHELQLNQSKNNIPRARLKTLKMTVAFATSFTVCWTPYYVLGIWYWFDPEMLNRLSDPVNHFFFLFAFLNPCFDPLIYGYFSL
Chain of Beta-2 adrenergic receptor (Homo sapiens) (P07550 whole entry, looked up): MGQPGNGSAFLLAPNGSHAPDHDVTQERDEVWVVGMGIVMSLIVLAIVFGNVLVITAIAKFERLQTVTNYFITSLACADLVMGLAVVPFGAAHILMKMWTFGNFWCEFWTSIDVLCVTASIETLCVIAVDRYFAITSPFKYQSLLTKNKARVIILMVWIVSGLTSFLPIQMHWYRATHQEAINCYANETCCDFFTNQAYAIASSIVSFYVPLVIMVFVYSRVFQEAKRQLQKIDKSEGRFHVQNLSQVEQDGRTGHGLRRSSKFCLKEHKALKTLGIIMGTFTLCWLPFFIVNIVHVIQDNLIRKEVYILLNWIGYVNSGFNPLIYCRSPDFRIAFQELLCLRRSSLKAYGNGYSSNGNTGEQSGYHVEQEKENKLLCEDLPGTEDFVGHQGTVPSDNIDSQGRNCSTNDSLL
Chain of 5-hydroxytryptamine receptor 2A (Homo sapiens) (P28223 whole entry, looked up): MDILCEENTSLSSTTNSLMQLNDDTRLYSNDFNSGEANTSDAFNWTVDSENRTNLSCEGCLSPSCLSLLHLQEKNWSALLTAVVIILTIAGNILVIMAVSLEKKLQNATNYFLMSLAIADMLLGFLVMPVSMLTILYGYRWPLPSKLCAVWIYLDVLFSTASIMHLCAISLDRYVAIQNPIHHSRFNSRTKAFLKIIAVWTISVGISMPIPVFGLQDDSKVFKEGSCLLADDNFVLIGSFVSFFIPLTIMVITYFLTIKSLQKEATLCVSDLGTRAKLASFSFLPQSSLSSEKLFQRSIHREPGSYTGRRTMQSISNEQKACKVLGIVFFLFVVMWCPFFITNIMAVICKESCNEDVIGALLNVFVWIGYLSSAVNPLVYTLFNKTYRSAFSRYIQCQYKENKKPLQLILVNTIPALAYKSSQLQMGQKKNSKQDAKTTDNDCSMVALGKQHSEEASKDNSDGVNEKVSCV

As to `c1ccc(C(O[C@H]2CCCN(CCc3ccc4c(c3)OCO4)C2)c2ccccc2)cc1`, the Potency result in test [1], in test [2], in [3], in [6], in [7] and in [8] was “inactive” in each case. Moreover, the Potency entry in test [9], in test [10], in [12], in [13], in [14] and in [15] was “inactive” throughout. Moreover, in test [16], the Potency entry is “inactive”. For the same compound, the result in test [4] and in test [5] was inactive. In addition, in test [11], the Potency is 9.18 µM (active).

Turning to `Cc1cccc(N(C)C(=S)Oc2ccc3c(c2)CCC3)c1`, the Potency entry in test [1], in test [2], in test [3], in [6], in [7] and in test [8] was “inactive” in each case. Also, the Potency result in [9], in test [10], in [12], in test [17], in test [13] and in test [14] was “inactive” in each case. Moreover, the Potency result in [18] and in [15] was “inactive” throughout. The outcome in [4] and in test [5] was inactive. The Potency in test [11] was 1.3 µM (active).

On to `CCNC(=O)N1CCN(CCCC(c2ccc(F)cc2)c2ccc(F)cc2)CC1`, for which the Potency entry in test [1], in test [2], in [3], in test [6], in [7] and in [8] was “inactive” each time. The Potency result in test [9], in test [10], in test [12], in test [13] and in test [19] was “inactive” each time. Moreover, the outcome in test [4] and in [5] was inactive. Moreover, in [11], the Potency is 0.23 µM (active).

As for `CN(C)c1ccc(C(c2ccccc2)c2ccc(N(C)C)cc2)cc1`, the Potency entry in test [1], in test [2], in test [3], in test [6], in test [7] and in test [8] was “inactive” throughout. For the same compound, the Potency result in test [9], in test [10], in test [11], in test [12], in [17] and in [14] was “inactive” each time. The Potency result in test [18] and in test [15] was “inactive” in each case. The outcome in [4] and in test [5] was inactive.

On to `CC(C)=CCC/C(C)=C/CC/C(C)=C/C(=O)OCC(=O)[C@@]1(O)CC[C@H]2[C@@H]3CCC4=CC(=O)C=C[C@]4(C)[C@H]3[C@@H](O)C[C@@]21C`, for which the Potency in test [1] was 6.68 µM (active). Besides, the Potency entry in test [2], in [3], in test [6], in [7], in test [8] and in [9] was “inactive” in each case. The Potency entry in [10], in test [11], in [12], in [20], in test [17] and in test [14] was “inactive” throughout. Moreover, the Potency entry in test [19] and in test [15] was “inactive” throughout. Further, the outcome in test [4] and in test [5] was inactive.

For `CCOc1ccccc1O`, the Potency result in test [1], in test [2], in test [3], in [6], in [7] and in test [8] was “inactive” throughout. For the same compound, the Potency entry in [9], in test [10], in test [11], in test [12], in [20] and in test [17] was “inactive” throughout. The Potency entry in test [14], in test [19], in test [18], in [15] and in test [16] was “inactive” throughout. Moreover, the outcome in [4] and in test [5] was inactive.

As to `O=C(c1ccc(O)cc1)c1ccc(Cl)cc1`, the Potency entry in [1], in [2], in test [3], in test [6], in test [7] and in test [8] was “inactive” throughout. Also, the Potency entry in test [9], in test [10], in test [11], in test [12], in test [20] and in [17] was “inactive” in each case. The Potency entry in test [19], in test [15] and in test [16] was “inactive” each time. In addition, the outcome in [4] and in [5] was inactive.
